Most compounds without a hit are left out; they make up all but 7.9% or so of the library.
HT1080NT lethal: kills 2HG-producing HT-1080-NT fibrosarcoma cells. HT-1080-NT fibrosarcoma viability, CellTiter-Glo ATP luminescence, 48 h. Potency, µM (top dose mostly 46.1 µM), for inactives: at the top dose activity, negative = less viability, most hits filed as cytotoxic. 360,000 compounds, 1.6% hits. AID 686970;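 note: NT is the 2HG producing partner of a matched IDH1 knockdown line; 0% = DMSO-treated cells and -100% = media-only wells without cells; nearly all actives have a fitted effect of over 55% in size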
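Fibrosarcoma NT cells, 750 per well in 5% FBS RPMI, were exposed to compound for 48 hours. Viability: CellTiter-Glo luminescence.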
KB-V1 cytotox: KB-V1 MDR subline cytotoxicity; KB-V1 MDR cells viability, CellTiter-Glo, 72 h; Potency, µM (top dose mostly 46.1 µM), usual class: cytotoxic; 400,000 compounds, 3.4% hits; AID 1347076; note: % is set by controls: 0 for no effect and ±100 for the full control effect; nearly all actives have a fitted effect of over 60% in size
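Following 72 h at 37 degrees C with compound, KB-V1 cell viability was read by CellTiter-Glo luminescence, medium being phenol-red-free DMEM plus 10% FBS; concentration-response parameters came from normalized, curve-fitted qHTS data.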
SW480 rerep: DNA re-replication induction in SW480 cells; SW480 DNA re-replication, Hoechst DNA content imaging, 48 h; Potency, µM (doses to about 46.1 µM), for the others: top-dose re-replication activation, hits mostly activators; 340,000 compounds, 1.8% hits; AID 624297; note: % of control where 0% means no effect; nearly all actives have a fitted effect of over 55% in size
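DNA re-replication was detected as more nuclei of elevated Hoechst intensity after 48 hr exposure to compound (23 nL pinned per well of 250 cells).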
MCF10A rerep: inducers of DNA re-replication in MCF 10A breast cells. MCF 10A DNA re-replication, Hoechst nuclear intensity, 48 h. Potency, µM (series often up to 46.1 µM), inactives show at the top dose activity, positive = re-replication, most hits filed as activators. 350,000 compounds, 2.9% hits. AID 624296; note: % of control where 0% means no effect; nearly all actives have a fitted effect of over 50% in size
HT1080 IDH1KD tx: toxicity to HT-1080 IDH1 knockdown cells (counter line); Potency, µM (titrated, usually from 46.1 µM), for the others: at the highest dose activity, negative = toxicity, hits mostly cytotoxic; 360,000 compounds, 2% hits; AID 686971; HT-1080 IDH1 knockdown viability, ATP luminescence, 48 h;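 note: 0% = DMSO wells and -100% = cell-free medium wells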
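% activity derives from luminescence (CellTiter-Glo), normalised to DMSO and no-cell wells. HT-1080-IDH1KD cells, 750/well, had 48 h compound exposure at 37 °C.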
KB-3-1 cytotox: kills parental KB-3-1 adenocarcinoma cells | KB-3-1 viability, CellTiter-Glo ATP luminescence, 72 h | Potency, µM (top dose mostly 46.1 µM), actives largely listed as cytotoxic | 400,000 compounds, 1.4% hits | AID 1347075; note: % is set by controls: 0 for no effect and ±100 for the full control effect; nearly all actives have a fitted effect of over 60% in size
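Parental KB-3-1 viability, qHTS format: 72 h compound exposure, 37 °C; CellTiter-Glo; media-only wells and DMSO plates as controls; concentration-effect fits on corrected data.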
* hit, by the source's call; i = inactive; ? = inconclusive; / = no result given; [ ] = remark or other dose. Calls come from the whole dose curve; as a rule, active = well fitted curve in the direction sought with a large enough effect; inconclusive = small, poorly fitted or top-dose-only effect, or another doubt; inactive = no such curve, though single readings can be large; an effect the other way counts as inactive or inconclusive. Potency is the fitted concentration of half-maximal effect.

SMILES	HT1080NT lethal	KB-V1 cytotox	SW480 rerep	MCF10A rerep	HT1080 IDH1KD tx	KB-3-1 cytotox
O=C1/C(=C/c2ccc(F)cc2)Oc2cc(OC(=O)N3CCOCC3)ccc21	12%	i	-7%	-3%	11%	i
O=S(=O)(Cc1cc(Cl)nc(-c2ccncc2)n1)c1ccccc1	23µM*	i	?	?	?	i
Cc1cc(C(=O)NNc2ccc(Cl)cc2)no1	2.3µM*	i	11%	7.3µM*	2.6µM*	?
CCN(CC(=O)Nc1c(F)cccc1F)C(=O)c1cccc(S(=O)(=O)N2CCCc3ccccc32)c1	-5%	i	-14%	8%	-12%	?
Fc1ccc(Br)cc1C1C=C(c2ccc(Br)s2)Nc2ncnn21 (stereo not given)	1.3µM*	?	0.58µM*	?	1.2µM*	?
Cc1cc(C)nc(-n2nc(C)cc2NC(=O)CNCc2ccccc2)n1	1%	?	-4%	11%	-4%	i
O=C(NCc1ccc(OC(F)(F)F)cc1)c1cccc2c1C(=O)c1ccc(N3CCC(Cc4ccccc4)CC3)cc1S2(=O)=O	2%	i	-2%	5.8µM*	8%	i
CCc1nc(SCC(=O)NC2CCCC2)c2oc3ccccc3c2n1	9%	?	0%	4%	4%	i
O=C(COc1ccc(Br)cc1)N(Cc1ccccc1)c1ccccn1	3%	18µM*	-3%	11%	-11%	i
CC(Oc1ccc(Cl)cc1Cl)c1nc(-c2ccc(NC(=O)c3ccco3)cc2)no1 (stereo not given)	-10%	5.8µM*	-2%	25%	-21%	i
Oc1ccccc1C1SC(c2ccccc2O)SC(c2ccccc2O)S1 (stereo not given)	15µM*	i	?	6.5µM*	?	?
C/C(=N\NC(=O)c1cc(-c2cccnc2)nc2ccccc12)c1ccccc1O	-11%	6.5µM*	24%	?	9.2µM*	i
Cc1cc(NC(=O)c2ccc(C)s2)n(-c2nc3ccccc3[nH]2)n1	-7%	i	1%	5%	0%	i
CN(C)CCNc1ncnc2c1ncn2[C@H]1CN(Cc2ccc(F)cc2)C[C@@H](CO)O1	0%	i	/	/	17%	8.2µM*
Cc1ccc(NC(=O)c2ccnc(C(C)(C)C)c2)cc1	12%	i	-2%	10%	8%	?
O=C1Cc2cc(S(=O)(=O)N3CCN(c4ccc(Cl)cc4)CC3)ccc2N1	/	?	/	/	/	i
O=C1C=CC(=Nc2cccc3c2C(=O)c2ccccc2-3)O1	0%	i	23µM*	?	-53%	?
C[C@@H]1CCC(=O)N(CC[C@H](Sc2ccc(Br)cc2)c2ccccc2)CC1	?	?	16%	-33%	?	?
CCOc1ccc(S(=O)(=O)N2CCC(N3CCN(Cc4ccc(F)cc4)C(=O)C3=O)CC2)cc1	/	i	/	/	/	i
Nc1ccc(Oc2ccc3nc(-c4ccccc4)c(-c4ccccc4)nc3c2)cc1	-10%	?	11%	11%	-7%	?
Cc1ccc(-n2nc(C)c3c(C)cc(=O)n(CC(=O)NCc4ccc(OC(C)C)cc4)c32)cc1	/	i	/	/	/	i
Cc1ccc(Cl)cc1N1CCN(C(CC(C)C)c2nnnn2CC2CCCO2)CC1 (stereo not given)	-8%	?	-4%	2.9µM*	-5%	?
O=C(Cn1cc(C(=O)c2ccco2)c2ccccc21)Nc1ccccc1C(F)(F)F	/	i	/	/	/	i
CCC(=O)N1c2ccc(S(=O)(=O)CCC(=O)Nc3ccc(Br)c(C)c3)cc2CC1C (stereo not given)	/	i	/	/	/	i
COc1ccc(C2CC(c3ccc([N+](=O)[O-])cc3)=NN2C(=O)c2ccccc2)cc1OC (stereo not given)	2%	i	1%	-11%	0%	i
SMILES	HT1080NT lethal	KB-V1 cytotox	SW480 rerep	MCF10A rerep	HT1080 IDH1KD tx	KB-3-1 cytotox
CCOc1cc(S(=O)(=O)NC2CC2)c(OCC)cc1-n1cnnn1	15%	15µM*	-11%	16%	3%	i
CN(c1ccccc1)S(=O)(=O)c1cccc(NC(=O)CC(C)(C)C)c1	20%	2.6µM*	1%	-1%	1%	i
O=C(CN1CCCC1)N1CCCc2c1c(=O)oc1ccc(OCc3ccccc3)cc21	?	18µM*	?	5%	?	i
COc1ccc(NC(=O)Nc2ccc(Cc3ccncc3)cc2)cc1OC	-7%	i	-4%	2%	-19%	i
Cc1ccc(NC(=O)Cn2c(=O)n(CCc3ccccc3)c(=O)c3c4c(sc32)CCCC4)c(C)c1	/	i	/	/	/	i
Cc1cccc(N2CCN(CCCNc3ncnc4onc(-c5ccc(Cl)cc5)c34)CC2C)c1 (stereo not given)	/	?	/	/	/	i
Cc1ccccc1NC(=O)c1ccc(CN2CCC(Cc3ccccc3)CC2)cc1	23µM*	15µM*	?	?	?	?
CCc1nc2ccccc2c(=O)n1NC(=O)c1c(O)c2ccccc2[nH]c1=O	11%	2.9µM*	16%	?	7%	?
CC(O)C(NS(=O)(=O)c1ccc(Cl)cc1)C(=O)OCC(=O)c1c[nH]c2ccccc12 (stereo not given)	-27%	i	3%	22%	-24%	i
C=CCN1C(=O)C(C)(C)N(C(C)=O)c2ccccc21	4%	i	?	?	-1%	i
COC(=O)C1=C(C)NC(C)=C(C(=O)OCC(C)C)C1c1ccccc1[N+](=O)[O-] (stereo not given)	16µM*	3.7µM*	?	27µM*	26µM*	i
Cc1ccc(S(=O)(=O)N(C)c2ccc(C(=O)Nc3cccc(C)n3)cc2)cc1	1%	?	-5%	?	-13%	i
COc1ccc(/C=N/Nc2ncc(Br)cn2)c(OC)c1	7%	i	-30%	-5%	3%	i
O=C([C@@H]1CC=C[C@@H]2CCN(C3CC3)C(=O)[C@@H]21)N1CCOCC1	/	i	/	/	/	i
CCc1ccc(NC(=S)N2CCC(NC(=O)c3ccccc3)CC2)cc1	5%	i	0%	18µM*	2%	i
Cc1c(C(=O)Nc2ccc3oc(-c4cccnc4)nc3c2)oc2ccccc12	?	?	21µM*	?	?	i
Cc1ccc(OCC(O)Cn2c(=N)n(CCN3CCOCC3)c3ccccc32)cc1 (stereo not given)	-21%	i	-1%	13%	-13%	i
